# Measurements taken from PubChem BioAssay (EPA / NIEHS).
# “And” between values parts separate entries of the source, which are not always exact repeats. Equal values may be shown once. Some compounds were tested as several samples or in several runs, with calls that do not always agree. The source made the active and inactive calls. The calls were made as follows: active = hit-call score of the fitted dose curve at least 0.9, where 1 is the maximum; inactive = score below 0.9.
# Tests used:
# [1] = target: Bile acid receptor (Homo sapiens) (UniProt Q96RI1); experiment: ATG_IR1_CIS: Attagene CIS-FACTORIAL HepG2 Assay for human Nuclear Receptor Subfamily 1 Group H Member 4 (NR1H4), IR1 submotif (AID 2282946); settings: IR1 reporter transcription, actives raise or lower the signal
# Chain of Bile acid receptor (Homo sapiens) (Q96RI1 whole entry, looked up): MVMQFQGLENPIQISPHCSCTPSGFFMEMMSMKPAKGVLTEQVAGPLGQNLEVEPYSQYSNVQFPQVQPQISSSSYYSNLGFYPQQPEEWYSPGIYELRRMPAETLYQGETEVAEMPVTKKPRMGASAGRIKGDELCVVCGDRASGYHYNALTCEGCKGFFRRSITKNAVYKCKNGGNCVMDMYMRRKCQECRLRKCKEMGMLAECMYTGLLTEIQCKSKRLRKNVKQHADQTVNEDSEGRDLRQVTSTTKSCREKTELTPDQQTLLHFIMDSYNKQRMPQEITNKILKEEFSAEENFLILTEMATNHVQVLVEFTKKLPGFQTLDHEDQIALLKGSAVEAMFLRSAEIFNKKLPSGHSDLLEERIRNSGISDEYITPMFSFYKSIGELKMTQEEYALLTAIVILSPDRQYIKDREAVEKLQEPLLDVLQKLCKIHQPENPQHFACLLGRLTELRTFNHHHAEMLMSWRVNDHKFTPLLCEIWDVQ
# Method in brief: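 Transient MRTU transfection, HepG2; 24 h dosing; RNA → RT-PCR → 6-FAM primer extension → HpaI digest → capillary electrophoresis fluorescence. Gain/loss of signal fitted relative to DMSO.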
# [2] = ATG_GRE_CIS: Attagene CIS-FACTORIAL HepG2 Assay for human Glucocorticoid Response Elements (GRE) (AID 2282947); settings: HepG2 GRE cis-reporter, Attagene multiplex mRNA; actives raise or lower the signal
# Method in brief: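 Following 24 h chemical exposure of transiently transfected HepG2 cells, total RNA was reverse-transcribed and reporter cDNA amplified, fluorescently labelled and sized by capillary electrophoresis. Signal gain or loss was fitted relative to DMSO vehicle.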
# [3] = ATG_ISRE_CIS: Attagene CIS-FACTORIAL HepG2 Assay for human Interferon Regulatory Factor 1 (IRF1) binding to an Interferon-Stimulated Response Element (ISRE) (AID 2282948); settings: HepG2 ISRE cis-reporter (Attagene), mRNA transcription readout; actives raise or lower the signal
# Method in brief: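 Cell-based cis-reporter assay; HepG2; 24 h exposure; reporter mRNA by RT-PCR plus capillary electrophoresis fluorescence; activity in either direction scored relative to DMSO.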
# [4] = ATG_M_32_CIS: Attagene CIS-FACTORIAL HepG2 Assay for M32 Transcription Factor (Internal Marker) (AID 2282949); settings: HepG2 Attagene cis-factorial M32 reporter, mRNA; actives raise or lower the signal;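 also: background control marker of the multiplexed CIS panel rather than a real target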
# Method in brief: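 Fluorescent capillary electrophoresis peaks of HpaI-digested, FAM-labelled RT-PCR reporter products give the signal. Source: transiently transfected human liver HepG2 cells, 24 h after chemical dosing; bidirectional fitting against DMSO.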
# [5] = ATG_M_06_CIS: Attagene CIS-FACTORIAL HepG2 Assay for M06 Transcription Factor (Internal Marker) (AID 2282950); settings: HepG2 Attagene CIS-FACTORIAL M06 internal marker reporter; actives raise or lower the signal
# Method in brief: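 Serves as a background control readout. Transfected HepG2 exposed to compounds for 24 h, then reporter transcripts quantified by fluorescent RT-PCR and capillary electrophoresis. Both directions fitted against DMSO baseline.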
# [6] = target: Hepatocyte nuclear factor 6 (Homo sapiens) (UniProt Q9UBC0); experiment: ATG_HNF6_CIS: Attagene CIS-FACTORIAL HepG2 Assay for human Hepatocyte Nuclear Factor 6 (HNF6) (AID 2282952); settings: HepG2 Attagene cis-factorial HNF6 reporter transcription; actives raise or lower the signal
# Chain of Hepatocyte nuclear factor 6 (Homo sapiens) (Q9UBC0 whole entry, looked up, the tested form may be a part): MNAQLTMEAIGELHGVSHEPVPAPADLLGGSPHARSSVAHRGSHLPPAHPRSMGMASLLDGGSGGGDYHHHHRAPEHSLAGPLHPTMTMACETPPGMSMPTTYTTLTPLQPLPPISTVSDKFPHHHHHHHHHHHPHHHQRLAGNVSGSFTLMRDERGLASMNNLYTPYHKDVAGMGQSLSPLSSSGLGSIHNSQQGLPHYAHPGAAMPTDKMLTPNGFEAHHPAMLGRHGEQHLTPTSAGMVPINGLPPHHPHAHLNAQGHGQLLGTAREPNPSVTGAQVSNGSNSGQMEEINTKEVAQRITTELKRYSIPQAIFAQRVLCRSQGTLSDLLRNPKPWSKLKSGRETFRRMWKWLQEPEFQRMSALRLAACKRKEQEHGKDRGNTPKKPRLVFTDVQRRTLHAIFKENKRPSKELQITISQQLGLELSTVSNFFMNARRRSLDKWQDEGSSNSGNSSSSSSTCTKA
# Method in brief: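 HepG2 cells transiently transfected with cis-element-driven multiplexed reporter units measuring endogenous transcription factor activity. After 24 h exposure, reporter mRNA quantified by RT-PCR, FAM-labelled fragments and capillary electrophoresis; bidirectional fitting versus DMSO.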
# [7] = target: Heat shock factor protein 1 (Homo sapiens) (UniProt Q00613); experiment: ATG_HSE_CIS: Attagene CIS-FACTORIAL HepG2 Assay for human Heat Shock Transcription Factor 1 (HSE) (AID 2282953); settings: HepG2 HSE cis-reporter, Attagene RNA transcription; actives raise or lower the signal
# Chain of Heat shock factor protein 1 (Homo sapiens) (Q00613 whole entry, looked up): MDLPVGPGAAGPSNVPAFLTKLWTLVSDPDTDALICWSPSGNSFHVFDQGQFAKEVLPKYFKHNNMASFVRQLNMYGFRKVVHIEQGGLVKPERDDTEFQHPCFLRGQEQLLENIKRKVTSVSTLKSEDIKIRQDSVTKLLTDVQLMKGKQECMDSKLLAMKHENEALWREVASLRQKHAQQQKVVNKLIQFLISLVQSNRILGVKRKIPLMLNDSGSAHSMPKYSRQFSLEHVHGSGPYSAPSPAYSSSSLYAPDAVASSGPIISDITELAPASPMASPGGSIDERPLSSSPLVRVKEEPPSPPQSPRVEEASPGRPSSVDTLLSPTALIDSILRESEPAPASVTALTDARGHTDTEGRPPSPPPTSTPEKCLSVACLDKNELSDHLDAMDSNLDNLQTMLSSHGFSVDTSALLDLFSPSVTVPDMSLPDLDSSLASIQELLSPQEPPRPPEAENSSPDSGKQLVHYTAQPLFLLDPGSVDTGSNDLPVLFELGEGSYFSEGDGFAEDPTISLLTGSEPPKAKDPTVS
# Method in brief: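 Endogenous transcription factor activity in transiently transfected HepG2, read as reporter mRNA by RT-PCR with fluorescent capillary electrophoresis after 24 h. Gain or loss of signal fitted versus DMSO baseline.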
# [8] = ATG_MRE_CIS: Attagene CIS-FACTORIAL HepG2 Assay for human Metal Responsive Element (MRE) (AID 2282954); settings: HepG2 MRE cis-reporter transcription, Attagene multiplex; actives raise or lower the signal
# Method in brief: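 Step one: transfect HepG2 with cis-regulated reporter units. Step two: dose 24 h. Step three: isolate RNA, RT-PCR, 6-FAM label, HpaI digest, capillary electrophoresis. Fit bidirectionally to DMSO.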
# [9] = ATG_PBREM_CIS: Attagene CIS-FACTORIAL HepG2 Assay for human Phenobarbital-responsive Enhancer Module (PBREM) (AID 2282955); settings: HepG2 PBREM cis-reporter, Attagene multiplexed transcription; actives raise or lower the signal
# Method in brief: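 Readout: reporter mRNA, fluorescent RT-PCR fragments separated by capillary electrophoresis. System: HepG2 transiently transfected with cis-regulated reporter units. Exposure: 24 h. Analysis: bidirectional, DMSO baseline.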
# [10] = target: Hypoxia-inducible factor 1-alpha (Homo sapiens) (UniProt Q16665); experiment: ATG_HIF1a_CIS: Attagene CIS-FACTORIAL HepG2 Assay for human Hypoxia Inducible Factor 1 (HIF1A) (AID 2282951); settings: HepG2 Attagene cis-factorial HIF1a reporter transcription; actives raise or lower the signal
# Chain of Hypoxia-inducible factor 1-alpha (Homo sapiens) (Q16665 whole entry, looked up): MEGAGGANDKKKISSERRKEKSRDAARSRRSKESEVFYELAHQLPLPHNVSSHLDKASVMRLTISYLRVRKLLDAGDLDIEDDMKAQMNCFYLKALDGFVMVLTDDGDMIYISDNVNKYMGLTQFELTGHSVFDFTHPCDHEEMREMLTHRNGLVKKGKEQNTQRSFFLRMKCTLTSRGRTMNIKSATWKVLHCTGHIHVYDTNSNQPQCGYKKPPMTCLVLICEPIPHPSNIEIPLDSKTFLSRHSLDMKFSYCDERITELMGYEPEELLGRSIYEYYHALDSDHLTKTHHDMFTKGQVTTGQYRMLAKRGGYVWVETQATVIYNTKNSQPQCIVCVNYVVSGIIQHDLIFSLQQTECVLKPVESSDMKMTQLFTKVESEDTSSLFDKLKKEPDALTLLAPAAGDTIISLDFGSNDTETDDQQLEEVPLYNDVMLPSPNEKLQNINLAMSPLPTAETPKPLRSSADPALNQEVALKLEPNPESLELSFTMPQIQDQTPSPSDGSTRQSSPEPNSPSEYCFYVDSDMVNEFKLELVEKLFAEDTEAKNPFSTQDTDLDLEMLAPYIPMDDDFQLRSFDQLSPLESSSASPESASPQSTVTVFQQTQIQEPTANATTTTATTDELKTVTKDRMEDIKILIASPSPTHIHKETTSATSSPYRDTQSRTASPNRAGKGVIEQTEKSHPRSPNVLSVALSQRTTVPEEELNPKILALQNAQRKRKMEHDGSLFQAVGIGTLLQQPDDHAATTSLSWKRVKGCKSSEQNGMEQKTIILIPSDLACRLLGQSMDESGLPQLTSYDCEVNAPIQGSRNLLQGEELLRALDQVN
# Method in brief: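 Endogenous-TF cis reporter readout, human HepG2 cells, 24 h incubation; mRNA detected via RT-PCR and capillary electrophoresis fluorescence; DMSO-normalised bidirectional fitting.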
SMILES,outcome [1],outcome [2],outcome [3],outcome [4],outcome [5],outcome [6],outcome [7],outcome [8],outcome [9],AC50 [3],AC50 [4],AC50 [6],AC50 [8],AC50 [10],outcome [10],AC50 [7],AC50 [9]
Nc1nc(Cl)nc2c1ncn2[C@H]1C[C@H](O)[C@@H](CO)O1,inactive,inactive,inactive,inactive,inactive,inactive,inactive,inactive,inactive,,,,,,,,
CCc1nc(N)nc(N)c1-c1ccc(Cl)cc1,inactive,inactive,,,inactive,,inactive,,inactive,100 µM (active),174 µM (active),100 µM (active),100 µM (active),,,,
N[C@@H](Cc1c[nH]c2ccccc12)C(=O)O,,inactive,inactive,inactive,inactive,inactive,inactive,inactive,,,,,,27.3 µM (active),,,
CC1=C(C)S(=O)(=O)CCS1(=O)=O,,inactive,inactive,inactive,inactive,inactive,inactive,inactive,inactive,,,,,,inactive,,
CN(C)CCCN1c2ccccc2Sc2ccc(Cl)cc21,inactive,inactive,inactive,inactive,inactive,,,,inactive,,,20.8 µM (active),15.5 µM (active),,,,
CCOCCOCCO,,inactive,inactive,inactive,inactive,inactive,inactive,inactive,,,,,,,inactive,,
O=[Si]=O,,inactive,inactive,inactive,inactive,inactive,inactive,inactive,,,,,,,inactive,,
CCc1cc(C2=C(C(=O)O)N(c3ccccc3C(F)(F)F)S(=O)(=O)c3ccccc32)cc2c1OCO2,,inactive,,inactive,inactive,inactive,,,,149 µM (active),,,58.5 µM (active),,inactive,154 µM (active),19.8 µM (active)
CC(=O)OCC(COC(C)=O)OC(C)=O,,inactive,inactive,inactive,inactive,inactive,inactive,inactive,,,,,,,inactive,,
Cc1ccc(-c2cc(C(F)(F)F)nn2-c2ccc(S(N)(=O)=O)cc2)cc1,,inactive,inactive,inactive,inactive,inactive,inactive,,,,,,6.28 µM (active),,inactive,,
NC=O,inactive,,inactive,inactive,inactive,inactive,inactive,inactive,,,,,,,inactive,,
O=C(O)c1cccnc1,inactive,,inactive,inactive,inactive,,inactive,inactive,inactive,,,,,,inactive,,
O=Cc1ccccc1C=O,,inactive,inactive,inactive,inactive,inactive,inactive,inactive,,,,,,26.2 µM (active),,,
CCCC(=O)O,,inactive,inactive,inactive,inactive,inactive,inactive,inactive,inactive,,,,,,inactive,,
NCCOCCOCCN,,inactive,inactive,inactive,inactive,inactive,inactive,inactive,inactive,,,,,,inactive,,
CC(C)COC(=O)CCCCC(=O)OCC(C)C,inactive,,inactive,inactive,inactive,inactive,inactive,inactive,,,,,,,inactive,,
O=C(O)c1[nH]n(-c2ccc(S(=O)(=O)O)cc2)c(=O)c1N=Nc1ccc(S(=O)(=O)O)cc1,inactive,,inactive,inactive,inactive,inactive,inactive,inactive,inactive,,,,,,inactive,,
CC(=O)OC1CC(C)OC(C)O1 (centres undefined),inactive,inactive,inactive,inactive,inactive,inactive,,inactive,inactive,,,,,,inactive,,
CC1(C)C(=O)NC(=O)N1CO,,inactive,inactive,inactive,inactive,inactive,inactive,inactive,inactive,,,,,,inactive,,
OCC(CO)n1cnc(-c2ccc(F)cc2)c1-c1ccnc(Oc2ccccc2)n1,,inactive,inactive,inactive,inactive,inactive,inactive,inactive,inactive,,,,,,inactive,,
O=C1O[C@H]([C@H](O)CO)C(O)=C1O,,inactive,inactive,inactive,inactive,inactive,inactive,inactive,inactive,,,,,,inactive,,
CC(=O)O[C@]1(C(C)=O)CC[C@H]2[C@@H]3C=C(Cl)C4=CC(=O)[C@@H]5C[C@@H]5[C@]4(C)[C@H]3CC[C@@]21C,,,inactive,inactive,inactive,inactive,inactive,inactive,,77.5 µM (active),,165 µM (active) and 57.2 µM (active),100 µM (active) [middle of 4 runs],,,83.8 µM (active) [middle of 4 runs],
